Where a chain is given by its changes, count along the chain named. Over roughly 16,000 sequences, “ka relative to ugcaugu” has its median near 0.0091; the highest 2% begin near 0.032. This is one part of a sample in which the highest values are shown more often than they occur.
T1: RBFOX1 RRM (Homo sapiens, UniProt Q9NWB1 109-208)
T1 sequence: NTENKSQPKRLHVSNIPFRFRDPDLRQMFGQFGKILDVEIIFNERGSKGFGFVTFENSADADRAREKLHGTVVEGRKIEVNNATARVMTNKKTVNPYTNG

B1: GGGCAUC (DNA:RNA)
RNA: GGGAGACCGGAAUUCAGAUUGUCCGGGCAUCUUAAAUCCCGUCGUAGCCACCA
DNA 1: CAATCTGAATTCCGGTCTCCC
DNA 2: TGGTGGCTACGACGGGATT
B2: GGGCAUU (DNA:RNA)
RNA: B1 RNA with C31U
DNA 1: CAATCTGAATTCCGGTCTCCC
DNA 2: TGGTGGCTACGACGGGATT
B3: CGGGCAU (DNA:RNA)
RNA: B1 RNA with G25C, C28G, A29C, U30A, C31U
DNA 1: CAATCTGAATTCCGGTCTCCC
DNA 2: TGGTGGCTACGACGGGATT
B4: GGGGCAU (DNA:RNA)
RNA: B1 RNA with C28G, A29C, U30A, C31U
DNA 1: CAATCTGAATTCCGGTCTCCC
DNA 2: TGGTGGCTACGACGGGATT
B5: GGGCAUA (DNA:RNA)
RNA: B1 RNA with C31A
DNA 1: CAATCTGAATTCCGGTCTCCC
DNA 2: TGGTGGCTACGACGGGATT
B6: GGGCAUG (DNA:RNA)
RNA: B1 RNA with C31G
DNA 1: CAATCTGAATTCCGGTCTCCC
DNA 2: TGGTGGCTACGACGGGATT
B7: CGCCCAU (DNA:RNA)
RNA: B1 RNA with G25C, G27C, A29C, U30A, C31U
DNA 1: CAATCTGAATTCCGGTCTCCC
DNA 2: TGGTGGCTACGACGGGATT
B8: AGCCGAC (DNA:RNA)
RNA: B1 RNA with G25A, G27C, A29G, U30A
DNA 1: CAATCTGAATTCCGGTCTCCC
DNA 2: TGGTGGCTACGACGGGATT
B9: UCGCCUU (DNA:RNA)
RNA: B1 RNA with G25U, G26C, A29C, C31U
DNA 1: CAATCTGAATTCCGGTCTCCC
DNA 2: TGGTGGCTACGACGGGATT
B10: GGAAGAA (DNA:RNA)
RNA: B1 RNA with G27A, C28A, A29G, U30A, C31A
DNA 1: CAATCTGAATTCCGGTCTCCC
DNA 2: TGGTGGCTACGACGGGATT
B11: GGGAGAA (DNA:RNA)
RNA: B1 RNA with C28A, A29G, U30A, C31A
DNA 1: CAATCTGAATTCCGGTCTCCC
DNA 2: TGGTGGCTACGACGGGATT
B12: GGAGAAA (DNA:RNA)
RNA: B1 RNA with G27A, C28G, U30A, C31A
DNA 1: CAATCTGAATTCCGGTCTCCC
DNA 2: TGGTGGCTACGACGGGATT
B13: CGGAAGA (DNA:RNA)
RNA: B1 RNA with G25C, C28A, U30G, C31A
DNA 1: CAATCTGAATTCCGGTCTCCC
DNA 2: TGGTGGCTACGACGGGATT
B14: GGGAAGA (DNA:RNA)
RNA: B1 RNA with C28A, U30G, C31A
DNA 1: CAATCTGAATTCCGGTCTCCC
DNA 2: TGGTGGCTACGACGGGATT
B15: GUCAGAA (DNA:RNA)
RNA: B1 RNA with G26U, G27C, C28A, A29G, U30A, C31A
DNA 1: CAATCTGAATTCCGGTCTCCC
DNA 2: TGGTGGCTACGACGGGATT
B16: ACUGGCG (DNA:RNA)
RNA: GGGAGACCGGAAUUCAGAUUGUCCACUGGCGUUAAAUCCCGUCGUAGCCACCA
DNA 1: CAATCTGAATTCCGGTCTCCC
DNA 2: TGGTGGCTACGACGGGATT
B17: CAGGCCG (DNA:RNA)
RNA: B16 RNA with A25C, C26A, U27G, G29C
DNA 1: CAATCTGAATTCCGGTCTCCC
DNA 2: TGGTGGCTACGACGGGATT
B18: GCCGCGC (DNA:RNA)
RNA: B16 RNA with A25G, U27C, G29C, C30G, G31C
DNA 1: CAATCTGAATTCCGGTCTCCC
DNA 2: TGGTGGCTACGACGGGATT
B19: GCGCUGG (DNA:RNA)
RNA: B1 RNA with G26C, A29U, U30G, C31G
DNA 1: CAATCTGAATTCCGGTCTCCC
DNA 2: TGGTGGCTACGACGGGATT
B20: CCGCUGG (DNA:RNA)
RNA: B16 RNA with A25C, U27G, G28C, G29U, C30G
DNA 1: CAATCTGAATTCCGGTCTCCC
DNA 2: TGGTGGCTACGACGGGATT
B21: GCUUGUC (DNA:RNA)
RNA: B16 RNA with A25G, G28U, C30U, G31C
DNA 1: CAATCTGAATTCCGGTCTCCC
DNA 2: TGGTGGCTACGACGGGATT
B22: GCUGGUC (DNA:RNA)
RNA: B16 RNA with A25G, C30U, G31C
DNA 1: CAATCTGAATTCCGGTCTCCC
DNA 2: TGGTGGCTACGACGGGATT
B23: GCUUGAG (DNA:RNA)
RNA: B16 RNA with A25G, G28U, C30A
DNA 1: CAATCTGAATTCCGGTCTCCC
DNA 2: TGGTGGCTACGACGGGATT
B24: GCUCGUC (DNA:RNA)
RNA: B1 RNA with G26C, G27U, A29G
DNA 1: CAATCTGAATTCCGGTCTCCC
DNA 2: TGGTGGCTACGACGGGATT
B25: GCGCUUG (DNA:RNA)
RNA: B1 RNA with G26C, A29U, C31G
DNA 1: CAATCTGAATTCCGGTCTCCC
DNA 2: TGGTGGCTACGACGGGATT
B26: GCUUGAA (DNA:RNA)
RNA: B16 RNA with A25G, G28U, C30A, G31A
DNA 1: CAATCTGAATTCCGGTCTCCC
DNA 2: TGGTGGCTACGACGGGATT
B27: GCUCUUG (DNA:RNA)
RNA: B16 RNA with A25G, G28C, G29U, C30U
DNA 1: CAATCTGAATTCCGGTCTCCC
DNA 2: TGGTGGCTACGACGGGATT
B28: CGUUGAG (DNA:RNA)
RNA: B16 RNA with A25C, C26G, G28U, C30A
DNA 1: CAATCTGAATTCCGGTCTCCC
DNA 2: TGGTGGCTACGACGGGATT
B29: CGCGCGC (DNA:RNA)
RNA: B1 RNA with G25C, G27C, C28G, A29C, U30G
DNA 1: CAATCTGAATTCCGGTCTCCC
DNA 2: TGGTGGCTACGACGGGATT
B30: AGCCGGG (DNA:RNA)
RNA: B16 RNA with C26G, U27C, G28C, C30G
DNA 1: CAATCTGAATTCCGGTCTCCC
DNA 2: TGGTGGCTACGACGGGATT
B31: GUUCCGG (DNA:RNA)
RNA: B16 RNA with A25G, C26U, G28C, G29C, C30G
DNA 1: CAATCTGAATTCCGGTCTCCC
DNA 2: TGGTGGCTACGACGGGATT

The binders below were run against T1, RBFOX1 RRM (assay: EMSA; HiTS-Eq, 1 nM pool, 10 min; buffer printed only for the single-RNA assays: 10 mM Tris pH 7.5, 150 mM NaCl, 3.4 mM EDTA, 0.001% NP-40, 30 C). Conditions: tags: His6 N-terminal (pET28a); label: 5' 32P.
In short: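 Relative association constants, normalised to the cognate motif, were derived by comparing read counts of each RNA species with those of the control reaction. The RNA sequenced was the free fraction, separated by 8% native PAGE after a 10 min equilibration in 50 µL of 1 nM 5′-radiolabelled RNA (7 randomized nucleotides) with increasing concentrations of purified wild-type or mutant RbFox RRM.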
B1 was tested, and the binding signal was 0.0179 KA relative to UGCAUGU. In the case of B2, the binding signal is reported as 0.0157 KA relative to UGCAUGU. In the case of B3, the binding signal is reported as 0.0317 KA relative to UGCAUGU. In the case of B4, the binding signal is reported as 0.0283 KA relative to UGCAUGU. B5 was tested, and the binding signal was 0.0114 KA relative to UGCAUGU. B6 was tested, and the binding signal was 0.519 KA relative to UGCAUGU. With B7 the binding signal was 0.00281 KA relative to UGCAUGU. For B8, the binding signal was 0.00754 KA relative to UGCAUGU. For B9, the binding signal was 0.0126 KA relative to UGCAUGU. B10 was tested, and the binding signal was 0.0149 KA relative to UGCAUGU. For B11, the binding signal was 0.0327 KA relative to UGCAUGU. In the case of B12, the binding signal is reported as 0.0138 KA relative to UGCAUGU. For B13, the binding signal was 0.0191 KA relative to UGCAUGU. In the case of B14, the binding signal is reported as 0.0349 KA relative to UGCAUGU. For B15, the binding signal was 0.0136 KA relative to UGCAUGU. In the case of B16, the binding signal is reported as 0.0166 KA relative to UGCAUGU. With B17 the binding signal was 0.00997 KA relative to UGCAUGU. B18 was tested, and the binding signal was 0.0197 KA relative to UGCAUGU. With B19 the binding signal was 0.0322 KA relative to UGCAUGU. With B20 the binding signal was 0.0189 KA relative to UGCAUGU. In the case of B21, the binding signal is reported as 0.0386 KA relative to UGCAUGU. B22 was tested, and the binding signal was 0.0255 KA relative to UGCAUGU. B23 was tested, and the binding signal was 0.0353 KA relative to UGCAUGU. B24 was tested, and the binding signal was 0.0303 KA relative to UGCAUGU. In the case of B25, the binding signal is reported as 0.0323 KA relative to UGCAUGU. With B26 the binding signal was 0.0288 KA relative to UGCAUGU. For B27, the binding signal was 0.014 KA relative to UGCAUGU. B28 was tested, and the binding signal was 0.0235 KA relative to UGCAUGU. B29 was tested, and the binding signal was 0.0126 KA relative to UGCAUGU. B30 was tested, and the binding signal was 0.0115 KA relative to UGCAUGU. In the case of B31, the binding signal is reported as 0.0142 KA relative to UGCAUGU.

— publication PMC9911399, “Two distinct binding modes provide the RNA-binding protein RbFox with extraordinary sequence specificity”
